Data on 7 molecules can be found in PubChem BioAssay (Tox21).

The structures appear in SMILES notation. Values without a mark were called inactive. Records with an inconclusive call do not appear. The source made the active and inactive calls. Unless noted, the call rests on the fitted dose curve.

The nature of assay [1]: Nuclear factor erythroid 2-related factor 2/antioxidant responsive element (Nrf2/ARE) small molecule agonists: qHTS cell viability counter screen in human keratinocytes (AID 1919968; active means well fitted curve in the direction sought with a large enough effect in the repeat runs; an effect the other way counts as inactive or inconclusive; further: nearly all actives have a fitted effect of over 55% in size). An outline of the steps:
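Stably transfected HaCaT (KeratinoSens), 1,500/well. Test agents in DMSO were applied for 23 h, 37 C/5% CO2. CellTiter-Fluor was incubated 1 h before the fluorescence read.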
(In general: qHTS replaces the single test concentration by a dilution series.)

Assay [2] can be described thus: Nuclear factor erythroid 2-related factor 2/antioxidant responsive element (Nrf2/ARE) small molecule agonists: luciferase reporter gene qHTS assay in human keratinocytes (AID 1919969). Further: nearly all actives have a fitted effect of over 35% in size. Further: potency means the concentration at half of the fitted maximal effect. For orientation: Reporter assays use an easily measured gene product as a stand-in for the process of interest.
In assay [3] the target is KiSS-1 receptor (Homo sapiens) (UniProt Q969F8). In words: Human kisspeptin (KISS1R) small molecule agonists, calcium flux assay in KISS1R-HEK293 cells (AID 1920064; active means well fitted curve in the direction sought with a large enough effect in the repeat runs; an effect the other way counts as inactive or inconclusive). An outline of the steps:
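After overnight (18 h) culture at 37 C/5% CO2, human KISS1R-HEK293 cells received calcium dye for 1 h, then test compound; emission at 540 nm (excitation 480 nm) was tracked for 3 min.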

The nature of assay [4]: G protein-coupled receptor (GPCR) small molecule agonists, calcium flux assay: HEK293 wild type cell line counter screen (AID 1920065). In outline: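 Following 18 h incubation at 37 C/5% CO2, plates got calcium dye for 1 h; compounds, ATP or DMSO were then pinned in and fluorescence followed kinetically (480/540 nm).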
(In general: Calcium flux is commonly read through the fluorescence of an indicator in the cells.)

A short description of assay [5]: p53 small molecule agonists, cell-based qHTS assay with human liver microsomes (AID 1963577).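 Further: p53 response element beta-lactamase reporter cells with liver microsomes plus NADPH.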 An outline of the steps: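 HLM-supplemented p53RE-bla reporter assay: 16 h compound exposure at 37 C, microsomes and NADPH each 0.5 mg/mL final, read by fluorescence intensity.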
Assay [6] can be described thus: p53 small molecule agonists, cell-based qHTS assay with rat liver microsomes (AID 1963578). An outline of the steps: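 Quantitative HTS of the Tox21 10K library: p53RE-bla cells, rat liver microsomes plus NADPH at 0.5 mg/mL final each, 16 h at 37 C, beta-lactamase fluorescence detection.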
The nature of assay [7]: p53 small molecule agonists, cell-based qHTS assay with human liver microsomes: qHTS cell viability counter screen (AID 1963579). Further: nearly all actives have a fitted effect of over 45% in size. In outline:
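Viability of p53RE-bla cells is measured as CellTiter-Glo luminescence following a 16 h, 37 C incubation with compound, liver microsomes from human donors and NADPH.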

Assay [8] is described as follows: p53 small molecule agonists, cell-based qHTS assay with rat liver microsomes: qHTS cell viability counter screen (AID 1963580). Further: nearly all actives have a fitted effect of over 45% in size. An outline of the steps: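 Cytotoxicity counter screen: intracellular ATP read by CellTiter-Glo luminescence in the p53 reporter wells. HCT-116 p53RE-bla cells were treated for 16 h at 37 C alongside rat liver microsomes and NADPH, each 0.5 mg/mL final.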

Assay [9] is described as follows: p53 small molecule agonists, cell-based qHTS assay: qHTS cell viability counter screen (AID 1963581). Further: nearly all actives have a fitted effect of over 45% in size. In outline:
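qHTS counter screen: 16 h compound exposure at 37 C of p53RE-bla HCT-116 cells (4,000 per well, seeded 5 h prior), cell viability by ATP luminescence.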

Assay [10] can be described thus: p53 small molecule agonists, cell-based qHTS assay (AID 1963582; active means well fitted activation curve with a large enough effect in the signal ratio in the repeat runs, not every such curve was filed as active; the % refers to the signal ratio). In outline: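 Measured: fluorescence from cleaved LiveBLAzer substrate. System: p53RE-bla cells, 16 h compound treatment at 37 C, 2 h substrate step at room temperature.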
Assay [11] deals with Muscarinic acetylcholine receptor M1 (Homo sapiens) (UniProt P11229). Put plainly: Cholinergic receptor muscarinic 1 (CHRM1) small molecule antagonists, cell-based qHTS assay (AID 1963588). Further: nearly all actives have a fitted effect of over 40% in size. Further: potency means the concentration at half of the fitted maximal effect. In outline: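 Compounds were tested at 15 concentrations in three independent runs. Dye-loaded CHRM1-CHO cells were exposed 5 min at room temperature before stimulation by acetylcholine added at 50nM. Intracellular calcium was read kinetically on FDSS for 3 min.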
Muscarinic acetylcholine receptor M1 (Homo sapiens), sequence (P11229 whole entry, looked up): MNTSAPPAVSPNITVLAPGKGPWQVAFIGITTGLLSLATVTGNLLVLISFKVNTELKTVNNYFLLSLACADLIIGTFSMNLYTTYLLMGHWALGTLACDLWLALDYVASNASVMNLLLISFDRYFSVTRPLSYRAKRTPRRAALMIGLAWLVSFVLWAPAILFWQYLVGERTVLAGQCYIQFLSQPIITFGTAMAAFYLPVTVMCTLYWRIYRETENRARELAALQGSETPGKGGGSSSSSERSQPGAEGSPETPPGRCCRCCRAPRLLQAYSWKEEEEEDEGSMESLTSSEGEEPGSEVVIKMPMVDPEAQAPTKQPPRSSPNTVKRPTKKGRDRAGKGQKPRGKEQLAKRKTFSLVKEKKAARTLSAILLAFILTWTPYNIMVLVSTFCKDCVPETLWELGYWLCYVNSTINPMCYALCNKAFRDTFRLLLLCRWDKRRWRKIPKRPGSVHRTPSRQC

For assay [12] the target is unchanged. In words: Cholinergic receptor muscarinic 1 (CHRM1) small molecule agonists, cell-based qHTS assay (AID 1963589). Further: nearly all actives have a fitted effect of over 35% in size. An outline of the steps:
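Kinetic fluorescence (1 s intervals) of calcium-sensitive dye in human M1 CHO cells after compound addition; cells pre-incubated 18 h at 37 C/5% CO2 and dye-loaded 1 h.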

Assay [13] is described as follows: cAMP Responsive Elements (CRE) small molecule agonists, cell-based qHTS assay (AID 1963590). In outline: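 Test agents in DMSO were incubated 3 h at 37 C/5% CO2 with CRE-bla HEK 293T cells seeded 18 h earlier; LiveBLAzer B/G FRET substrate was added and read after 2 h at room temperature.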
A short description of assay [14]: cAMP Responsive Elements (CRE) small molecule antagonists, cell-based qHTS assay (AID 1963591; active means well fitted inhibition curve with a large enough effect in the signal ratio in the repeat runs, not every such curve was filed as active; the % refers to the signal ratio). In outline:
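Reporter line CRE-bla HEK 293T in dialyzed-FBS DMEM; cells preincubated 18 h, treated 3 h with compound plus NKH477 (0.25 uM final); LiveBLAzer FRET, 2 h RT.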

Assay [15] concerns the target Beta-2 adrenergic receptor (Homo sapiens) (UniProt P07550). In words: Adrenergic beta2 receptor (ADRB2) small molecule antagonists, cell-based qHTS assay (AID 1963592). Further: series mostly up to about 92 µM; nearly all actives have a fitted effect of over 50% in size. In outline: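 Assay format: CHO-ADRB2 cells, 18-20hr seeding at 37C/5% CO2, then compound plus 1nM isoproterenol agonist mix for 0.5hr RT. Homogeneous time-resolved fluorescence cAMP detection after 1hr, expressed as 665/615 nm ratio.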

Assay [16] concerns the target D(2) dopamine receptor (Homo sapiens) (UniProt P14416). In words: Dopamine D2 receptor (DRD2) small molecule agonists, cell-based qHTS assay (AID 1963594). Further: nearly all actives have a fitted effect of over 35% in size. In outline: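 cAMP accumulation in DRD2-HEK293 cells measured by HTRF after 1 h detection; compounds added 10 min before NKH477 (200nM […]) forskolin-analogue stimulation, 30 min at room temperature, with Ro20-1724 present at 0.1 mM final.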

The target is the same in assay [17]. In words: Dopamine D2 receptor (DRD2) small molecule antagonists, cell-based qHTS assay (AID 1963595; active means well fitted inhibition curve with a large enough effect in the signal ratio in the repeat runs, with a control signal flat; the % refers to the signal ratio; further: potency means the concentration at half of the fitted maximal effect). An outline of the steps:
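Human DRD2 antagonist qHTS measuring cAMP by HTRF. The cells are exposed to compound for 10 min, then to NKH477 (200 nM) and quinpirole (12 nM) for 30 min at RT, with Ro20-1724 (0.1 mM) present throughout.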

Assay [18] deals with 5-hydroxytryptamine receptor 2A (Homo sapiens) (UniProt P28223). Put plainly: 5-hydroxytryptamine receptor 2A (HTR2A) small molecule antagonists, cell-based qHTS assay (AID 1963586). Further: nearly all actives have a fitted effect of over 45% in size. An outline of the steps: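 CHO cells stably expressing human HTR2A were plated for 18 h at 37 C, then loaded with calcium dye for 1 h. Compounds were preincubated 5 min at room temperature before DOI (4 nM solution) was added. Kinetic fluorescence was read for 3 min.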
5-hydroxytryptamine receptor 2A (Homo sapiens), sequence (P28223 whole entry, looked up): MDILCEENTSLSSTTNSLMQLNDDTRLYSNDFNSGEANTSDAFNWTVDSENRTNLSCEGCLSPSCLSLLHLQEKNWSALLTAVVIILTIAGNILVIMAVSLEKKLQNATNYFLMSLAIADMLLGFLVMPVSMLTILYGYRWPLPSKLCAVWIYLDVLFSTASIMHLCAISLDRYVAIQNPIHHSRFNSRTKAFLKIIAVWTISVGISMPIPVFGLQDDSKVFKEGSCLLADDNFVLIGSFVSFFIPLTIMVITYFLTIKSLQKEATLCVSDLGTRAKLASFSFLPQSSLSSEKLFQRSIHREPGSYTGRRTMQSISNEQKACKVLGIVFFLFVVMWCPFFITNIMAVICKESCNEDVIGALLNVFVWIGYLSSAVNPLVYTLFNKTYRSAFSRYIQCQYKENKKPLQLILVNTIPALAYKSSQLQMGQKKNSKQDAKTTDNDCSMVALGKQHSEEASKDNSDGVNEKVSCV

For assay [19] the target is unchanged. Put plainly: 5-hydroxytryptamine receptor 2A (HTR2A) small molecule agonists, cell-based qHTS assay (AID 1963587). Further: nearly all actives have a fitted effect of over 30% in size. In outline: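 Kinetic calcium-flux fluorescence (2 min, 1 sec intervals) after compound addition in agonist mode. HTR2A-CHO cells were cultured 18 h, then dye-loaded 1 h at 37 C.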
On the % scale 0 is the no-effect control and ±100 the full control effect.

Beta-2 adrenergic receptor (Homo sapiens), sequence (P07550 whole entry, looked up): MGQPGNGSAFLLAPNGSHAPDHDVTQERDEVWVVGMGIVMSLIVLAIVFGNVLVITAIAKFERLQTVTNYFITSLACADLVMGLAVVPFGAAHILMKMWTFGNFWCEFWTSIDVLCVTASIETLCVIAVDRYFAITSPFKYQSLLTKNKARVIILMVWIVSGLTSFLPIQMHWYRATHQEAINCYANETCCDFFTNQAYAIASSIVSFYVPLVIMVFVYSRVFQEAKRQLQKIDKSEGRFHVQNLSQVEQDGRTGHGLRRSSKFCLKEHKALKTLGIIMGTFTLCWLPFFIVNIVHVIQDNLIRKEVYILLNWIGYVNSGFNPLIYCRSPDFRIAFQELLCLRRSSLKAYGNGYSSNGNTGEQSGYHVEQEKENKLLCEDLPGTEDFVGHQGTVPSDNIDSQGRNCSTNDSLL
KiSS-1 receptor (Homo sapiens), sequence (Q969F8 whole entry, looked up): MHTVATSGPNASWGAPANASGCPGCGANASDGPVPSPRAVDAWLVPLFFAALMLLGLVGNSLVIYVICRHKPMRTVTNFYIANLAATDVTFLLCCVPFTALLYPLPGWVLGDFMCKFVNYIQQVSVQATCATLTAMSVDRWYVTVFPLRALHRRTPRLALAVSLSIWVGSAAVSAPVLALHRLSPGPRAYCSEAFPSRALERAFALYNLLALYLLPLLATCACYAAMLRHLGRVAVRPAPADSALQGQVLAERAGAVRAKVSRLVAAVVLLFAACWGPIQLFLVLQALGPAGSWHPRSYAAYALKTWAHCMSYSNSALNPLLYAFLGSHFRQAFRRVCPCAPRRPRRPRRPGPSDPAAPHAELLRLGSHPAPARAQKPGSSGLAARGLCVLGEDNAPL
D(2) dopamine receptor (Homo sapiens), sequence (P14416 whole entry, looked up): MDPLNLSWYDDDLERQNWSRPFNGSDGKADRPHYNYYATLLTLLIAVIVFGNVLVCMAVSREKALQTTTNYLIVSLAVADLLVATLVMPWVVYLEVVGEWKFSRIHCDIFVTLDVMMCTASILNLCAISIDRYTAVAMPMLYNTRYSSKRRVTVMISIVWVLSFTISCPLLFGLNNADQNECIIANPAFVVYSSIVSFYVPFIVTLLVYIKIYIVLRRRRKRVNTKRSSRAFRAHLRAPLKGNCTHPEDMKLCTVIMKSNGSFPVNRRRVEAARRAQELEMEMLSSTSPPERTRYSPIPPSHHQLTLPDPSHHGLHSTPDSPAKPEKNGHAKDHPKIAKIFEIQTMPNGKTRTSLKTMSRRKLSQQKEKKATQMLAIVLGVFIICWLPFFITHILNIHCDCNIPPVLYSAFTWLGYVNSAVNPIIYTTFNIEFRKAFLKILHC

Take `Nc1ccc(S(=O)(=O)Nc2ccccc2)cc1`: the Potency entry in [1], in [2], in [5], in assay [6], in assay [7] and in assay [8] was “inactive” each time. Moreover, the Potency entry in [9], in [10], in [11], in assay [12], in assay [13] and in [14] was “inactive” in each case. Also, the Potency result in assay [15], in [16] and in assay [17] was “inactive” throughout. Besides, the outcome in [3] and in [4] was inactive.
In the case of `O=[N+]([O-])c1c(Cl)cc(Cl)cc1Cl`, the Potency result in [1], in assay [2], in assay [5], in assay [6], in assay [7] and in assay [8] was “inactive” in each case. Also, the Potency result in [9], in [10], in [18], in [11], in [12] and in assay [14] was “inactive” each time. The Potency result in [15], in assay [16] and in assay [17] was “inactive” in each case. For the same molecule, the outcome in assay [3] and in [4] was inactive.
For `CCCCOC(=O)C(C)O` (centres undefined), the Potency entry in [1], in [2], in assay [5], in assay [6], in assay [7] and in assay [8] was “inactive” throughout. Further, the Potency entry in assay [9], in [10], in assay [18], in assay [19], in assay [12] and in assay [13] was “inactive” each time. The Potency result in [14], in assay [15], in assay [16] and in assay [17] was “inactive” each time. Besides, the result in [3] and in assay [4] was inactive.
Turning to `Cc1cccc(C(C)(C)C)c1O`, the Potency result in assay [1], in assay [2], in assay [5], in [6], in assay [7] and in assay [8] was “inactive” in each case. For the same molecule, the Potency result in assay [9], in assay [10], in assay [12], in assay [13], in assay [14] and in assay [15] was “inactive” each time. Further, the Potency result in assay [16] and in assay [17] was “inactive” each time. The result in assay [3] and in assay [4] was inactive.
`CC(C(=O)O)c1ccc(/C=C2\CCCCC2=O)cc1` (centres undefined): the Potency entry in assay [1], in [5], in [6], in assay [7], in assay [8] and in [9] was “inactive” each time. In addition, the Potency entry in [10], in [18], in [19], in assay [11], in [12] and in [15] was “inactive” each time. Besides, the Potency result in [16] and in assay [17] was “inactive” in each case. In [2], the Potency was 23.7 µM (active). Moreover, the result in assay [3] and in [4] was inactive.
With `CCOC(=O)C(=O)CCCCCCl`, the Potency entry in assay [1], in assay [2], in assay [5], in assay [6], in assay [7] and in assay [8] was “inactive” each time. The Potency result in [9], in assay [10], in [19], in assay [11], in [12] and in assay [14] was “inactive” each time. For the same molecule, the Potency entry in assay [15], in assay [16] and in assay [17] was “inactive” each time. Besides, the result in assay [3] and in assay [4] was inactive.
As for `Cc1nc2n(c(=O)c1CCN1CCC(c3noc4cc(F)ccc34)CC1)CCC[C@H]2O`, the activity change, negative = cytotoxicity was 0.553% [at 19 µM] in assay [1], -2.44% [at 13.5 µM] in assay [7], 3.38% [at 13.5 µM] in assay [8] and -16.9% [at 13.5 µM] in assay [9]. For the same molecule, the activity, positive = activation in [2] is 1.67% [at 19 µM]. The activation was 2.67% [at 15.8 µM] in assay [3]; -0.871% [at 11.8 µM] in assay [4]; -1.61% [at 13.5 µM] in assay [5]; -1.62% [at 13.6 µM] in assay [6]; -2.71% [at 13.5 µM] in assay [10]; -9.85% [at 15.9 µM] in assay [19]. Besides, the activation in assay [12] is -0.822% [at 15.8 µM]; in assay [13] it was -1.39% [at 19 µM]. Also, the Potency is 4.48 µM (active) in assay [11] and 0.0326 µM (active) in assay [17]. Further, the activity change, negative = inhibition in [14] was 6.49% [at 18.9 µM]; in assay [15] it was -0.824% [at 19 µM].
